Screens: PubChem BioAssay, National Center for Advancing Translational Sciences (NCATS)
Only some compounds are listed: those with a hit (about 8% of all), similar ones and a draw of the others.
HCMV antiviral: inhibitors of human cytomegalovirus. HFF cells, HCMV-luciferase reporter, 72 h; hits give low values. activity change, negative = inhibition, % at 57.5 µM. 4.5% of 410,000 active. AID 1259415; in the data active = activity change below about -60%; inconclusive = no clear call, values can overlap the other calls; inactive = above about -39%
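Luciferase read-out from HCMV-luciferase-infected HFFs (MOI 1 PFU/cell) 72 h post infection at 37C; compounds added after 16 h cell attachment; activity normalized between buffer-only basal and Salinomycin (10uM) inhibitor controls.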
LASV entry inh: Lassa virus entry inhibition; Lassa virus pseudotype entry inhibition, cell reporter; Potency, µM (highest dose often 37.9 µM), usual class: inhibitors; 1.2% of 300,000 active; AID 540256; calls by dose curve; tested in HEK293 cells; note: nearly all actives have a fitted effect of over 50% in size
FMDV inh: blocks foot and mouth disease virus | FMDV antiviral cell-based qHTS | Potency, µM (highest dose often 57.9 µM), usual class: inhibitors | 1.2% of 410,000 active | AID 1159524; calls by dose curve; tested in HEK293T cells; note: read-out not given here; nearly all actives have a fitted effect of over 45% in size
SARS PLP yeast: inhibitors of SARS-CoV papain-like protease in yeast | S. cerevisiae expressing SARS-CoV PLpro, growth rescue | Potency, µM (doses to about 32.9 µM), usual class: activators | 0.19% of 330,000 active; calls by dose curve; note: nearly all actives have a fitted effect of over 55% in size
HCV inh: HCV inhibition; Potency, µM (doses to about 41.8 µM), hits mostly inhibitors; Huh7.5.1 HCVcc-Cre infection, luciferase reporter, 44 h; 3.4% of 340,000 active; AID 651820; active = well fitted inhibition curve with a large enough effect; inconclusive = small, poorly fitted or top-dose-only effect, or another doubt; inactive = no such curve, though single readings can be large or run the other way
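Whole-lifecycle infectious HCVcc-Cre system; cells 1,000/well, compound then virus (~0.5 moi) added 4 h after plating, 44 h culture. Luciferase read 15 sec following 15 min substrate incubation, room temp.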
MARV entry inh: inhibitors of Marburg virus binding or cell entry | Potency, µM (highest dose often 37.8 µM), usual class: inhibitors | 1.8% of 300,000 active | AID 540276 | Marburg virus pseudotyped entry inhibition, cell reporter; calls by dose curve; tested in HEK293 cells
Numbers stand for hits; - = inactive; ? = inconclusive; . = no result given.

SMILES	HCMV antiviral	LASV entry inh	FMDV inh	SARS PLP yeast	HCV inh	MARV entry inh
CCCCN(C)C(=S)Nc1ccc2nc(N3CCN(CC)CC3)cc(C)c2c1	-	.	-	-	-	.
CCOC(=O)CNC(=O)O[C@H]1C(=O)c2ccc(OC)cc2O[C@@H]1c1ccc2c(c1)OCO2	.	?	.	.	.	-
COc1cccc2c(C)nc(Nc3nc(CSc4nnc(C)s4)cc(=O)[nH]3)nc12	-	-	-	-	-	-
O=C(Nc1ccc(N2CCCC2)cc1)c1cccc(-c2cc3ccccc3oc2=O)c1	-63	?	-	-	-	?
COc1ccc(S(=O)(=O)NCCc2cn3ccsc3n2)cc1OC	-	-	-	.	.	.
CC(C)c1ccc2oc(-c3ccc(Cl)c(NC(=O)c4cccs4)c3)nc2c1	-	-	-	.	.	-
COc1cc(NC(=O)COC(=O)c2[nH]c(C)c(C(C)=O)c2C)cc(OC)c1	?	-	?	-	10µM	?
C=CCOn1c(C)c(C(C)=O)c2c3no[n+]([O-])c3ccc21	?	-	-	-	?	-
NC(=O)C1CCN(C(=O)c2cccc(S(=O)(=O)N3CCc4ccccc4C3)c2)CC1	-	-	-	-	-	?
Cc1cc(O)cc(O)c1C(=O)OC1(C)C(=O)C=C2C=C(/C=C/C(=O)O)OC=C2C1=O (stereo not drawn)	.	.	.	.	.	-
Cn1c(=O)c2c(nc(CN3CCN(CCO)CC3)n2Cc2cccc3ccccc23)n(C)c1=O	-	-	-	-	?	12µM
O=C(Nc1ccc(F)c(Cl)c1)N1CC=C(c2c[nH]c3ccccc23)CC1	-	-	-	.	.	.
CCc1nnc(SCC(=O)N(C)c2ccccc2)c2cc3sccc3n12	-66.7	-	?	.	.	.
CC1CCCN(c2c([N+](=O)[O-])cc(C(=O)O)cc2[N+](=O)[O-])C1 (stereo not drawn)	-101.4	.	-	-	-	.
CCOC(=O)c1ncc2[nH]c3ccc(OCc4ccccc4)cc3c2c1COC	.	.	16µM	.	.	.
COc1ccc(NC(=O)c2c(N)c(C(=O)c3ccc(OC)cc3)n3ccccc23)cc1	-	-	-	.	.	-
COc1ccc(-c2nc(-c3ccccc3)c(-c3cc([N+](=O)[O-])ccc3C)[nH]2)cc1OC	-79.5	?	-	-	15.8µM	?
CCCCN(C)CCNC(=S)Nc1ccc2nc(N3CCN(CC)CC3)cc(C)c2c1	-	7.08µM	-	-	?	?
Cc1ccc(Cn2ncc3c(N4CCN(CC#N)CC4)ncnc32)cc1	-	-	32µM	-	?	?
O=C1[C@@H]2[C@@H]3C[C@@H]([C@H]4ON=C(c5ccc(OCc6ccccc6)cc5)[C@@H]34)[C@@H]2C(=O)N1c1ccc2c(c1)OCO2	-	-	-	-	-	4.47µM
COc1cc(NC(=O)c2cccc(Cl)c2)c(OC)cc1NC(=O)CN1CCOCC1	-72	?	-	-	?	?
COc1cc(/C=C2\CC/C(=C\c3cc(OC)c(O)c(OC)c3)C2=O)cc(OC)c1O	-97.5	-	22.4µM	-	?	?
O=C(COc1ccccc1Cl)NCC(c1cccs1)N1CCOCC1 (stereo not drawn)	?	-	-	.	?	-
CCCCN(CCCNc1ncnc2nc[nH]c12)c1ccccc1	-	-	-	-	?	-
O=c1c2oc3ccccc3c2n(Cc2ccccc2Cl)c(=O)n1Cc1ccco1	-	-	-	.	.	.
SMILES	HCMV antiviral	LASV entry inh	FMDV inh	SARS PLP yeast	HCV inh	MARV entry inh
CCc1c(C)sc(NC(=O)c2cc(-c3ccc(OC)cc3)on2)c1C#N	-	-	-	.	.	?
S=C(NCc1ccc(Cl)cc1)Nc1ccncc1	?	.	-	-	6.3µM	.
O=C(COc1cccc(Br)c1)Nc1ccc(Cl)c(S(=O)(=O)N2CCOCC2)c1	-	-	?	-	?	?
Cc1cc(SCC(=O)Nc2cccc(S(=O)(=O)N3CCOCC3)c2)nc2ccccc12	-	.	-	-	13µM	.
COc1cccc(OCC(O)CN2CCC(Cc3ccccc3)CC2)c1 (stereo not drawn)	-	-	-	-	?	?
Cc1c(O)ccc(/C(Cc2ccc3ccccc3n2)=N\O)c1O	-	?	-	-	11µM	-
COc1ccc(C(=O)Nc2nc(C)c(C(C)=O)s2)cc1S(=O)(=O)N1CCOCC1	-92	.	-	-	-	.
CNCCCCc1cnc(C)c2[nH]c3ccccc3c12	.	.	-	.	.	.
O=C(COc1cccc2c1CCN(Cc1ccc(Br)cc1)C2=O)N1CCOCC1	-	?	?	-	11µM	?
CCN(C(=O)CSc1nc2ccccc2n1CC(=O)Nc1ccc(F)cc1F)c1ccccc1	-	11µM	-	.	.	.
O=C1C=C(O)C[C@H](c2cccs2)C1	.	.	.	.	.	-
CCn1c(CNC(=O)C23CC4CC(CC(C4)C2)C3)nnc1SCC(=O)Nc1ccc(C)cc1	-	-	-	.	.	-
COc1ccccc1-c1nc2c(c(SCC(=O)Nc3ccc(C)c(C)c3)n1)Cc1c(CO)cnc(C)c1O2	-76	-	-	.	.	.
